Results published in PubChem BioAssay.
Values joined by “and” are separate entries in the source; they are usually repeats but may differ in a detail not shown here. Equal values may be shown once. Active and inactive are the calls of the source. Cut-off read from the data, not from the text of the source, unless noted: active = parasite load remaining mostly below about 12% (no sharp cut-off); inactive = mostly above about 10%. Square brackets hold non-standard residues; d marks the D form. Peptide text beside a SMILES is read from it. Orn = NCCC[CH](N)C(=O)O

Legend:
[1] = P. berghei load reduction in hepatocytes – cell-based, HepG2, luciferase luminescence, HepG2 viability, primary screen (AID 624349);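 note: 100% = mean of DMSO negative control wells on the same plate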; details: P. berghei liver stage in HepG2, luciferase luminescence, concentration not given here; parasite load remaining: stronger effect = lower value; viability: measured here: HepG2 viability without parasites
[2] = EMT-state selective cytotoxicity in co-culture – imaging, PC-3E GFP, TEM4-18 mCherry, primary screen (AID 1345086;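 active = compounds killing one labelled cell type while sparing the other, by normalised counts and ratio limits, not self-fluorescent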;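 for all read-outs here: cells exposed to compound for 72 h before imaging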;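 for red/green cell ratio (normalised): normalised mesenchymal count divided by normalised epithelial count so high means epithelial killing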); details: PC-3E GFP / TEM4-18 mCherry co-culture, imaging cell counts, at 1 µM; for red/green cell ratio (normalised): actives lie on both sides, counts scaled to control wells, 1 = unselective
[3] = viability loss with induced miR-34 in A549 – imaging, A549 dox-inducible miR-34, nuclei and caspase counts, primary screen (AID 1347080;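 active = compounds whose cell count with miR-34 switched on is under 0.7 times the count with it off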); details: A549 miR-34 inducible, Hoechst nuclei count, 48 h
[4] = molecular target: NAD(+) hydrolase SARM1 (Homo sapiens) (UniProt Q6SZW1); assay: blocking NAD cleavage by SARM1 SAM-TIR – cell lysate, NAD-Glo luminescence (AID 1508614;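 active = compound whose remaining NAD level is above about 45 nM, limit read from the data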;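 note: higher remaining NAD means stronger inhibition of SARM1 NADase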); details: SAM-TIR HEK293T lysate NADase, at 1 µM, stronger effect = higher value
[5] = compounds altering HSF1 focus formation in cells – imaging, Selleck Cancer Library (AID 1347162; in the data active = plate-normalised HSF1 focus index below about 0.46); details: human cells, HSF1 nuclear foci imaging, at 10 µM; SSMD: measured here: HSF1 foci SSMD mean; cell count: measured here: cell number; plate-normalised HSF1 focus index: stronger effect = lower value
[6] = measured here: epithelial PC-3E GFP cell survival
[7] = measured here: mesenchymal TEM4-18 mCherry cell survival
[8] = stronger effect = lower value, cell number ratio, induced over uninduced
[9] = measured here: relative caspase fold change +Dox/-Dox
[10] = measured here: total cells with miR-34 induction, stronger effect = lower value
[11] = measured here: total cells without miR-34 induction

NAD(+) hydrolase SARM1 (Homo sapiens), sequence (Q6SZW1 whole entry, looked up): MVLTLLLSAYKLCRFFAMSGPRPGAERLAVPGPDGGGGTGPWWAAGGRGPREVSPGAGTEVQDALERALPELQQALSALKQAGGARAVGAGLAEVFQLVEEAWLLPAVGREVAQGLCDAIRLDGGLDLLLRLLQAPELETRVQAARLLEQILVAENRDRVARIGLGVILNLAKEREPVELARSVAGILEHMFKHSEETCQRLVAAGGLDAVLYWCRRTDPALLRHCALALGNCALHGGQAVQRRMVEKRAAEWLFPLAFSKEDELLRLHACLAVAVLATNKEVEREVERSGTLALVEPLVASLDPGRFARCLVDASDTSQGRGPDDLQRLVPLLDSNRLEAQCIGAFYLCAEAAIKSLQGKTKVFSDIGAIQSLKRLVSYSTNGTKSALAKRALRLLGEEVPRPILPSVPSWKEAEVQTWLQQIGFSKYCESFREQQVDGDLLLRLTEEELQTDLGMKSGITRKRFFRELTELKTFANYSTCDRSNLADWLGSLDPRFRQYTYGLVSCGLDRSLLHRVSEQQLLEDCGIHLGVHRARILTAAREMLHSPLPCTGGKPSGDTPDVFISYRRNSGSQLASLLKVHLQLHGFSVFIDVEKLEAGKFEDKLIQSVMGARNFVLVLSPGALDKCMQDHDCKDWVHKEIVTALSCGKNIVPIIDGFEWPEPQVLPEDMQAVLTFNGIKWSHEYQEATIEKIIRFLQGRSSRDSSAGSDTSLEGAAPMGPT

Row | SMILES | parasite load remaining [1] | viability [1] | red/green cell ratio (normalised) [2] | normalised cell number [2, 6] | normalised cell number [2, 7] | fold change [3, 8] | fold change [3, 9] | cell count [3, 10] | cell count [3, 11] | remaining NAD [4] | SSMD [5] | cell count [5] | plate-normalised HSF1 focus index [5]
1 | CS(=O)(=O)c1ccc(C(O)[C@H](CF)NC(=O)C(Cl)Cl)cc1 (stereo partly specified) | 50.1% (inactive) | 102% | 0.78 (inactive) | 0.91 | 0.71 | 0.945 (inactive) | 2.12 | 10700 | 11400 | – | – | – | –
2 | CC(C)(Oc1ccc(C(=O)c2ccc(Cl)cc2)cc1)C(=O)O | – | – | 1.11 (inactive) | 1.09 | 1.21 | – | – | – | – | 10 nM (inactive) | – | – | –
3 | CNCC[C@@H](Oc1ccccc1)c1ccccc1 | 48% (inactive) | 116% | 1.13 (inactive) | 1.27 | 1.44 | 0.971 (inactive) | 1.23 | 10900 | 11200 | – | – | – | –
4 | C=C1CC[C@H](O)C/C1=C/C=C1\CCCC2(C)C1CCC2C(C)CCCC(C)C (stereo partly specified) | 36.2% (inactive) | 104% | 1.03 (inactive) | 1.11 | 1.14 | 0.909 (inactive) | 2.89 | 11700 | 12900 | – | – | – | –
5 | CC(C)CC1NC(=O)C(CCCN)NC(=O)C(C(C)C)NC(=O)C(Cc2ccc(O)cc2)NC(=O)C(CCC(=O)O)NC(=O)C(CC(=O)O)NC(=O)C(Cc2ccccc2)NC(=O)C(Cc2ccccc2)NC(=O)C2CCCN2C(=O)C(Cc2ccccc2)NC1=O (stereo unspecified) (cyclo(DEYV[Orn]LFPFF); configuration not given here) | 7.69% (inactive) and 0.08% (inactive) | 49.2% and 36.8% | 0.75 (inactive) | 0.47 | 0.35 | 1.12 (inactive) | 0.824 | 1510 | 1350 | – | – | – | –
6 | NC[C@H]1O[C@H](OC2[C@@H](N)C[C@@H](N)[C@H](O[C@H]3O[C@H](CO)[C@@H](O)[C@H](N)[C@H]3O)[C@H]2O)[C@H](O)[C@@H](O)[C@@H]1O (stereo partly specified) | 92.2% (inactive) and 70.3% (inactive) | 72.7% and 101% | 1.25 (inactive) | 0.64 | 0.8 | 0.877 (inactive) | 2 | 11500 | 13200 | – | – | – | –
7 | CO/N=C(/C(=O)N[C@@H]1C(=O)N2C(C(=O)O)=C(CSc3nc(=O)c(O)nn3C)CS[C@H]12)c1csc(N)n1 | 147% (inactive) and 79.9% (inactive) and 62.4% (inactive) | 82.1% and 106% and 101% | 1.22 (inactive) | 1.02 | 1.24 | 0.888 (inactive) | 3.26 | 11700 | 13200 | – | – | – | –
8 | O=C1[C@H](CCC(O)c2ccc(F)cc2)[C@@H](c2ccc(O)cc2)N1c1ccc(F)cc1 (stereo partly specified) | 127% (inactive) and 58.1% (inactive) | 82.3% and 90.7% | 1.19 (inactive) | 0.87 | 1.03 | 0.905 (inactive) | 1.79 | 11700 | 12900 | – | – | – | –
9 | CCC(=O)OCC(=O)[C@@]1(OC(=O)CC)[C@@H](C)CC2C3CCC4=CC(=O)C=C[C@]4(C)C3(F)[C@@H](O)C[C@@]21C (stereo partly specified) | 25.9% (inactive) | 83.8% | 1.32 (inactive) | 1.03 | 1.37 | 0.918 (inactive) | 2.62 | 7780 | 8480 | – | – | – | –
10 | CCN[C@@H]1C[C@H](N)[C@@H](O[C@H]2OC(CN)=CC[C@H]2N)[C@H](O)[C@H]1OC1OC[C@](C)(O)[C@H](NC)[C@H]1O (stereo partly specified) | 81% (inactive) | 99.2% | 0.96 (inactive) | 1.05 | 1 | 0.763 (inactive) | 6.26 | 8580 | 11200 | – | – | – | –
11 | CC(=O)OC1CCC2C3CCc4cc(O)ccc4C3CCC12C (stereo unspecified) | 37.6% (inactive) and 33.6% (inactive) | 66.8% and 98% | 0.88 (inactive) | 1.2 | 1.05 | 0.907 (inactive) | 3.29 | 8630 | 9520 | – | – | – | –
12 | C=C(NC(=O)C(=C)NC(=O)c1csc(C2=NC3c4csc(n4)C4NC(=O)c5csc(n5)C(C(C)(O)C(C)O)NC(=O)C5CSC(=N5)C(=CC)NC(=O)C(C(C)O)NC(=O)c5csc(n5)C3(CC2)NC(=O)C(C)NC(=O)C(=C)NC(=O)C(C)NC(=O)C(C(C)CC)NC2C=Cc3c(C(C)O)cc(nc3C2O)C(=O)OC4C)n1)C(N)=O (stereo unspecified) | 64.9% (inactive) and 23.2% (inactive) | 75.8% and 108% | 0.94 (inactive) | 0.8 | 0.75 | 0.829 (inactive) | 1.94 | 9190 | 11100 | – | – | – | –
13 | CC(=O)O[C@@]12CO[C@@H]1C[C@H](O)[C@@]1(C)C(=O)[C@H](O)C3=C(C)[C@@H](OC(=O)[C@H](O)[C@@H](NC(=O)OC(C)(C)C)c4ccccc4)C[C@@](O)([C@@H](OC(=O)c4ccccc4)C12)C3(C)C (stereo partly specified) | – | – | 1.12 (inactive) | 0.16 | 0.18 | – | – | – | – | – | 1.92 | 6830 | 1.1 (inactive)
14 | NCC1CCCCC1CC(=O)O (stereo unspecified) | 148% (inactive) and 51.6% (inactive) | 89.1% and 119% | 0.8 (inactive) | 1.27 | 1.02 | 0.945 (inactive) | 5.86 | 12000 | 12700 | – | – | – | –
15 | CC(C)CCCC(C)[C@H]1CCC2C3CC=C4C[C@@H](O)CC[C@]4(C)C3CC[C@@]21C (stereo partly specified) | 39.9% (inactive) | 101% | 1.04 (inactive) | 1.14 | 1.19 | 0.96 (inactive) | 2.49 | 12300 | 12900 | – | – | – | –
16 | CCCCC/C=C/CCC(=O)N[C@H]1[C@H](Oc2c3cc4cc2Oc2ccc(cc2Cl)[C@@H](O[C@@H]2O[C@H](CO)[C@@H](O)[C@H](O)[C@H]2NC(C)=O)[C@@H]2NC(=O)[C@H](NC(=O)[C@@H]4NC(=O)[C@H]4NC(=O)C(Cc5ccc(c(Cl)c5)O3)NC(=O)[C@H](N)c3ccc(O)c(c3)Oc3cc(O)cc4c3)c3ccc(O)c(c3)-c3c(OC4O[C@H](CO)[C@@H](O)[C@H](O)[C@@H]4O)cc(O)cc3[C@@H](C(=O)O)NC2=O)O[C@H](CO)[C@@H](O)[C@@H]1O (stereo partly specified) | 146% (inactive) | 99.2% | 1.02 (inactive) | 0.94 | 0.96 | 0.918 (inactive) | 5.67 | 12100 | 13200 | – | – | – | –
